# Measured values published in PubChem BioAssay (Tox21).
# Records with an inconclusive call do not appear. A number with no mark means an inactive call. Calls of active or inactive are those of the source. The call rests on the fitted dose curve; in most records, active means well fitted cell-killing curve with a large enough effect in the repeat runs; inconclusive means weak or mixed curves, or effect the other way; inactive means flat fitted curve, though single readings scatter.
# Assay: qHTS assay to identify small molecule antagonists of the constitutive androstane receptor (CAR) signaling pathway - cell viability counter screen (AID 1224837); further: nearly all actives have a fitted effect of over 45% in size
# Details: HepG2-CYP2B6-hCAR viability, CellTiter-Fluor, 23 h, co-treated with 50 nM CITCO; series mostly up to 92.4 µM; activity change, negative = cytotoxicity: at the top concentration
# From the text: National Center for Advancing Translational Sciences [NCATS]
# NIH Chemical Genomics Center [NCGC]
# U.S. Environmental Protection Agency [EPA]
# National Institutes of Environmental Health Sciences [NIEHS]
# National Toxicology Program [NTP]
# U.S. Food and Drug Administration [FDA]
# The constitutive androstane receptor (CAR) is a nuclear receptor which regulates multiple drug metabolizing enzymes (DMEs) and transporters. Activating CAR will generally increase the transcription and subsequent translation of CYP2B6 and CYP3A4. These two DMEs represent about 50% of the drug metabolizing potential in the body. When CAR is deactivated, the metabolizing potential in the body will decrease, subsequently increasing the toxicity in the body or lowering the therapeutic potential of a pro-drug. Recently, there have also been studies performed indicating CARs role in energy metabolism and cancer therapy. Therefore, inhibiting CARs activity could have a potential effect on diabetes and cancer. Identifying environmental toxins and compounds which modulate CAR, through the use of the Tox21 10K compound collection, will be an important step in determining the toxicity and potential therapeutic effects these factors will have on the human body. To differentiate true CAR antagonists from cytotoxic substances, the assay is multiplexed with a cell viability assay.
# Tox21 Assay Protocol Summary:
# A double-stable (hCAR and CYP2B6-2.2kb) transfected cell line, derived from human hepatoma (HepG2) cells, was utilized for the duration of the quantitative high-throughput screens. The HepG2-CYP2B6-hCAR cells were dispensed at 2500 cells/4 uL/well in 1536-well white solid bottom plates using a Multidrop Combi. After the assay plates were incubated at 37 C/5% CO2 for 4 hrs, 23 nL of compounds at 15 concentrations (from 5-48 columns) or positive control (from 1 to 4 columns) were transferred to the assay plates using a Pintool station. One uL of CITCO (final concentration = 50 nM) was added, using a Flying Reagent Dispenser, inside each well. After a 23 hr incubation period at 37 C/5% CO2, 1 uL of CellTiter-Fluor reagent was added into each well of the assay plates using a Flying Reagent Dispenser. The fluorescence intensity in the plates was then measured using a ViewLux plate reader.
# On the % scale 0 is the no-effect control and ±100 the full control effect; potency means the concentration at half of the fitted maximal effect.
SMILES,"activity change, negative = cytotoxicity",Potency
CC(C)(C)S,6.8%,
CC(=O)NNC(C)=O,-6.54%,
CC(C)OC(=O)c1ccccc1C(=O)OC(C)C,-1.04%,
CC(=O)OCC(C)C,-4.54%,
CCCCCC,-0.421%,
NC(=O)CCCCC(N)=O,9.65%,
CC(C)c1ccc(C(=O)N=C(N)N)cc1S(C)(=O)=O,-6.59% [at 42.5 µM],
CCOC(=O)c1c(N)sc2c1CCN(Cc1ccccc1)C2,0.512% [at 42.5 µM],
O=C(O)CCCc1c[nH]c2ccccc12,-3.91%,
COC(=O)Nc1nc2ccc(C(=O)C3CC3)cc2[nH]1,-17.6% [at 42.5 µM],
Cc1c[nH]c2ccccc12,7.68% [at 42.5 µM],
O=C(O)CCS,6.95%,
O=C(NS(=O)(=O)/C=C/c1ccccc1)c1ccc(F)cc1Cl,6.26%,
COc1ccc(-c2cc(=S)ss2)cc1,-10.5% [at 42.5 µM],
COc1cc(C(C)=O)ccc1OCCCN1CCC(c2noc3cc(F)ccc23)CC1,-12.3% [at 42.5 µM],
COc1ccc(N)c([N+](=O)[O-])c1,-15.2%,
CCCCCCCCCCCC(=O)OCC(O)CO (stereo not given),-8.67%,
CC(C)N=C=NC(C)C,1.07%,
CO[C@@H]1[C@@H](OC)[C@H](C)[C@@](O)(CC(=O)O)O[C@H]1[C@H](C)[C@H]1O[C@@]2(CC[C@@](C)([C@H]3CC[C@@](C)([C@@H]4O[C@@H]([C@H]5O[C@](C)(O)[C@H](C)C[C@@H]5C)C[C@@H]4OC4C[C@H](OC)[C@@H](OC)[C@H](C)O4)O3)O2)C[C@H](O)[C@H]1C (stereo not given in full),,4.73 µM (active)
CS(=O)(=O)c1ccc([C@@H](C[C@H]2CCC(=O)C2)C(=O)Nc2cnccn2)cc1Cl,-6.82%,

SMILES,"activity change, negative = cytotoxicity",Potency
COc1cc(NC(C)CCCN)c2ncccc2c1 (stereo not given),-7.33% [at 42.5 µM],
O=C(O)CN1C(=O)c2cccc3cccc(c23)C1=O,6.12% [at 42.5 µM],
CCCOC(=O)c1c(Cl)c(Cl)c(Cl)c(Cl)c1C(=O)OCCC,-2.22%,
CCCCOCCOC(=O)c1cccnc1,-1.35% [at 42.5 µM],
CCCCOC(=O)CCCCC(=O)OCCCC,4.88%,
COc1ccc(CCN(C)CCCN2CCc3cc(OC)c(OC)cc3CC2=O)cc1OC,-6.15% [at 42.5 µM],
CCC(CO)(CO)[N+](=O)[O-],-1.79%,
O=C1OC(=O)c2c(Br)c(Br)c(Br)c(Br)c21,-14.8%,
Nc1cccc2c(N)cccc12,,24.3 µM (active)
O=C(C(=O)c1ccco1)c1ccco1,-0.0164%,
CC1=CC[C@@]23C[C@@H]1C(C)(C)[C@@H]2CC[C@H]3C,3.09%,
SCCc1cnccn1,-14.9%,
O=C1NC(=O)c2cccc3cccc1c23,-5.01%,
CCCCC[C@H](O)/C=C/[C@H]1[C@H](O)CC(=O)[C@@H]1C/C=C\CCCC(=O)O,0.0956% [at 42.5 µM],
O=CNNC=O,-5.59%,
c1ccc(CCCc2ccncc2)cc1,-11.6%,
O=C(O)CCC(=O)c1ccc(-c2ccccc2)cc1,4.99% [at 42.5 µM],
O=S(=O)(O)CO,-0.524%,
COC(=O)CC(C(C)=O)C(=O)OC (stereo not given),-0.711%,
CC(CCc1ccc(O)cc1)NCCc1ccc(O)c(O)c1 (stereo not given),0.817% [at 42.5 µM],
